Source: PubChem BioAssay
SNCA expr inh – Primary qHTS assay for inhibitors of alpha-synuclein gene (SNCA) expression; HEK-293 SNCA-luciferase knock-in, luminescence, 24 h; Potency, µM (series often up to 57.2 µM), inactives show at the highest dose activity change, negative = inhibition, hits mostly inhibitors; 0.17% of 140,000 active; AID 1671194, 2021;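 also: potency is read from the fitted curve at half-maximal effect; plate controls were DMSO cells for no effect and cell-free wells for full effect; nearly all actives have a fitted effect of over 45% in size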
KDM5B inh – Primary screen for KDM5B Histone Demethylases FDH-coupled qHTS | Lysine-specific demethylase 5B (Homo sapiens), Q9UGL1 | KDM5B demethylase, FDH-coupled NADH fluorescence (FDH is formaldehyde dehydrogenase) | Potency, µM (titrated, usually from 57.7 µM), actives largely listed as inhibitors | 2.6% of 220,000 active | AID 1347165, 2019; also: potency is read from the fitted curve at half-maximal effect; 0% is about no effect; nearly all actives have a fitted effect of over 70% in size
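KDM5BΔAP (200 nM final) in 50 mM HEPES pH 7.5, 0.01% Tween-20 was preincubated 10 min at RT with compound over a concentration range. Substrate mix (H3K4me3 12.5 µM, α-KG 25 µM, Fe²⁺, ascorbate, NAD⁺, FDH) was added, and NADH fluorescence change over 30 min gave dose-response curves.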
SNCA viab count – GF-AFC viability counterscreen for inhibitors of alpha-synuclein gene (SNCA) expression; HEK-293-SNCA-luc viability, GF-AFC fluorescence, 24 h; Potency, µM (doses to about 57.1 µM), inactives show top-dose activity change, negative = cytotoxicity, hits mostly cytotoxic; 0.12% of 150,000 active;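 also: potency is read from the fitted curve at half-maximal effect; 0% = DMSO-treated cells and -100% = medium-only wells without cells; nearly all actives have a fitted effect of over 30% in size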
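HEK-293-SNCA-luc cells (1500/well) plated 24 h, then exposed 24 h to a dilution series; GF-AFC added 30 min at 37C, fluorescence 405/540 nm; normalised to medium-only and DMSO wells, Hill fit.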
IP6K1 inh – Primary qHTS assay for small molecule inhibitors of Inositol hexaphosphate kinase 1 (IP6K1) | 0.81% of 140,000 active | IP6K1 kinase, ADP-Glo luminescence, 2 h; hits give low values | Inositol hexakisphosphate kinase 1 (Homo sapiens), Q92551 | AID 1645851, 2021 | activity change, % (series mostly up to about 58 µM); in the data active = activity change below about -25%; also: % is scaled to controls: 0 for no effect and ±100 for the full control effect
Target sequence (Q92551 whole entry, looked up): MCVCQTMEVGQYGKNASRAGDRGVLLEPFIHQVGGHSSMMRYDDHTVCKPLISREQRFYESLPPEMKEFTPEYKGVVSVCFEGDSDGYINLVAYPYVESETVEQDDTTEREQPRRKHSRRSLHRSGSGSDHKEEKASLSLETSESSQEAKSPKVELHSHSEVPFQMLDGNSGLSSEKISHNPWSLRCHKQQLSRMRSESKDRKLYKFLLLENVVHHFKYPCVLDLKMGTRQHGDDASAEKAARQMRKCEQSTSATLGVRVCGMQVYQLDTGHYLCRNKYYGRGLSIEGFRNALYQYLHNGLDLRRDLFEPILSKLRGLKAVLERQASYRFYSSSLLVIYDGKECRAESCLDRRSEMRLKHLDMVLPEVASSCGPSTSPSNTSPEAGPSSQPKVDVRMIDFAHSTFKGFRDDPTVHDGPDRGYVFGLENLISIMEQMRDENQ
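ADP-Glo luminescence measures ADP made by human IP6K1 during a 2 h RT reaction with ATP/IP6 (mix at 1.3 mM/130 uM); top library doses 57.5 and 19.1 uM final.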
Active calls of the source: *; i = inactive; ? = inconclusive; nt = no result shown; [ ] = remark or other dose. A selection: hits, their analogues and other compounds. The true share with any hit is near 3%. Unless noted, calls follow the shape of the dose curve; as a rule, active = well fitted curve in the direction sought with a large enough effect; inconclusive = small, poorly fitted or top-dose-only effect, or another doubt; inactive = no such curve, though single readings can be large; an effect the other way counts as inactive or inconclusive.

SMILES	SNCA expr inh	KDM5B inh	SNCA viab count	IP6K1 inh
Cc1ccc2c(CNCCc3ccc(Cl)cc3)c(C(=O)O)n(Cc3ccc(F)cc3)c2c1	-8%	i	4%	4
CN(C(=O)c1cccc(CS(C)=O)c1)C1CCC(c2ccccc2)CC1 (stereo not drawn)	nt	i	nt	nt
CCN1CCN(C(=O)C2CCCN(Cc3cccnc3)CCC(=O)NCC2)CC1 (stereo not drawn)	-15%	i	-12%	6
COc1ccc(-c2ccc3ncn(Cc4ccccn4)c(=O)c3n2)cc1F	6%[87.6 µM]	35µM*	-12%[87.6 µM]	5
CC(=O)Nc1ccccc1-c1nccc2c(=O)cc(N(C)C3CCOCC3)oc12	4%[87.6 µM]	35µM*	8%[87.6 µM]	-9
COc1ccc(NC(=O)c2ccc3c(c2)NC(C)(COc2ccccc2)CO3)cc1OC (stereo not drawn)	-20%[87.6 µM]	32µM*	-19%[87.6 µM]	7
CC1CCN(C(=O)CCC[C@H]2NC[C@@H]3C[C@H]2CN(Cc2ccccc2)C3)CC1	8%	7.9µM*	2%	-11
CC(C)(C)c1ccc(C(=O)Nc2nc3c(s2)C[C@@H]2[C@](C)(CO)[C@H](O)CC[C@@]2(C)[C@@H]3CC(=O)NCc2ccco2)cc1	-28%	18µM*	-17%	-16
CC1(C(=O)NCc2cccnc2)CCCc2cnc(NCc3ccccc3)nc21 (stereo not drawn)	-14%[87.6 µM]	?	2%[87.6 µM]	1
COc1ccc(-c2nn(-c3ccccc3)cc2CN2CCC(F)CC2)c(F)c1	-3%	?	?	-12
CN1[C@@H](CCC(=O)NCc2ccco2)CNC(=O)[C@H]2NCC[C@H]21	17%[87.6 µM]	i	0%[87.6 µM]	-4
CC1=C[C@@H](CNC(=O)CC(C)(C)C)[C@H](C(C)C)C[C@H]1CC(=O)O	5%[87.6 µM]	28µM*	9%[87.6 µM]	3
CN1Cc2cccn2CC1CNC(=O)Cc1ccccc1 (stereo not drawn)	-18%	18µM*	3%	-8
COC(=O)CNC(=O)COC(=O)c1cc(=O)c2ccccc2o1	nt	i	nt	nt
CCOc1nccnc1NC1CCN(C(=O)Cc2cccs2)CC1	4%	32µM*	-2%	-3
CN(C)c1ncc2c(n1)C(C)(C(=O)NCCOc1ccccc1)CCC2 (stereo not drawn)	12%[87.6 µM]	32µM*	-8%[87.6 µM]	5
Cc1oc(-c2nc(C#N)c(N(C)C)o2)cc1S(=O)(=O)N(C)c1ccccc1	nt	i	nt	nt
COc1cc(SC)ccc1C(=O)Nc1ccc(S(=O)(=O)Nc2nccc(C)n2)cc1	31%	i	2%	1
Cc1nn(-c2ccccc2)c2c1C(C)N(C1CN(C(=O)C3CCCC3)C1)C2=O (stereo not drawn)	nt	nt	nt	6
O=C(c1cc(F)ccc1F)N1CCC2(CC1)N=C(c1ccc(Cl)cc1)NO2	-2%	22µM*	2%	-2
COc1ccccc1-c1[nH]nc2ncc(C(=O)NCc3ccccc3)nc12	1%[87.6 µM]	32µM*	5%[87.6 µM]	16
CCOC(=O)C1(Cc2ccccc2F)CCCN(C(=O)CCc2c[nH]c3ccccc23)C1 (stereo not drawn)	?	i	?	17
CC(C)c1noc(-c2cccn3c(CNC(=O)Cc4ccc(F)cc4)nnc23)n1	-9%	14µM*	-2%	1
CCn1ccc(C(=O)N2c3ccccc3CC2c2nc(C(C)C)no2)n1 (stereo not drawn)	187%	25µM*	-17%	18
Cc1cc2c(-c3cccc(CO)c3)nc(-c3c(C)noc3C)cc2[nH]1	70%[87.6 µM]	i	-18%[87.6 µM]	-24
SMILES	SNCA expr inh	KDM5B inh	SNCA viab count	IP6K1 inh
COc1cccc(C(=O)N2CCN(c3ccc4ncc(-c5cccc(C(F)(F)F)c5)n4n3)CC2)c1	nt	nt	nt	4
Cc1nn(CC(=O)NCCN2CCCCCC2)c(=O)c2nc(-c3ccccc3)sc12	23%	20µM*	-2%	24
CCc1cc(CC)n(-c2nc3c(c(=O)n(CC)c(=O)n3C)n2CC)n1	nt	i	nt	nt
CN(C)C[C@@H]1CN(c2ncccn2)C[C@H]1NC(=O)Cc1cccc(F)c1	25%	25µM*	10%	-4
CCc1ccccc1NC(=O)CCS(=O)(=O)c1ccc2c(c1)CCN2C(=O)C1CC1	nt	i	nt	nt
CN(C)c1ccc(-c2nc(-c3nnn4c3COC(c3ccccc3Cl)C4)no2)cc1 (stereo not drawn)	9%	25µM*	7%	27
O=C(Nc1ccc(N2CCOCC2)cc1)C1(CCO)CCN(c2ncccn2)C1 (stereo not drawn)	?	22µM*	-6%	6
COC(=O)c1cc(C#N)c(N2CC[C@H](CO)[C@@H](O)C2)nc1C	6%	25µM*	-4%	7
O=C(NCc1nnc2cc(-c3nc(C4CC4)no3)ccn12)C1CCCCC1	-10%	28µM*	-18%	7
CCCn1cnc2c1CN(S(=O)(=O)c1cccc(C(F)(F)F)c1)[C@H](C(=O)OC)C2	-15%[87.6 µM]	32µM*	-1%[87.6 µM]	3
COc1ccc(-c2ccnc3nc(-c4ccccc4OC)nn23)cc1OC	21%	28µM*	-6%	-5
COC(=O)CC1C(=O)NCCN1C(=O)c1n[nH]c2c1CCCC2 (stereo not drawn)	1%	i	-10%	-8
Cc1cc(CNC(=O)c2cc(-c3ccncc3)cc3c2OCCN3C)no1	12%[87.6 µM]	?	-10%[87.6 µM]	-13
CCc1noc(-c2cccn3c(CNC(=O)c4ccccc4OC)nnc23)n1	2%	?	-12%	-1
Cc1cccc(NC(=O)c2oc3c(c2C)-c2[nH]ncc2CC3)c1C	242%	?	1%	-12
Cn1cc(Cl)cc1C(=O)N[C@H](C1CCNCC1)C1CC(O)C1 (stereo partly drawn)	24%	i	6%	-5
CCCN1C(=O)C2(C(=C(O)c3ccc(OCC)cc3)C(=O)C(=O)N2CCOC)c2ccccc21 (stereo not drawn)	nt	i	nt	nt
CCOc1ccccc1CN1CCN(C(=O)c2ccccn2)CC1CCO (stereo not drawn)	10%	20µM*	-9%	-3
C[C@H](NC(=O)C[C@@H]1c2nc(NC(=O)c3ccc(F)cc3)sc2C[C@@H]2[C@](C)(CO)[C@H](O)CC[C@]21C)c1ccccc1	?	32µM*	?	-8
COCCNC(=O)c1cn2cc(-c3ccc(C)cc3)sc2n1	111%[87.6 µM]	nt	8%[87.6 µM]	8
Cc1cc(NC(=O)Cn2ccn3nc4c(c3c2=O)CCCC4)no1	26%	25µM*	9%	0
CC(=O)NC1=NN(C(C)=O)C(c2ccc(OCc3ccccc3F)c(Br)c2)S1 (stereo not drawn)	nt	i	nt	nt
Clc1ccc(Nc2cnc3ccc(-c4ccccc4)nn23)nc1	46%[87.6 µM]	i	20%[87.6 µM]	-25
Cc1noc2c(-c3cccnc3NCCN(C)C)cc(-c3ccccc3)nc12	2%[87.6 µM]	?	-13%[87.6 µM]	-9
Cc1ccc(CN2CCCC(C(=O)N3CCN(c4ccccn4)CC3)CCNC(=O)CC2)s1 (stereo not drawn)	1%	28µM*	4%	-6
CN1C(=O)C(NC(=O)C(=O)NCc2ccncc2)c2ccccc21 (stereo not drawn)	nt	i	nt	nt
Cc1nn(-c2ccccc2)c2c1C(C1CC1)N(CC1CN(C(=O)c3ccccc3F)C1)C2=O (stereo not drawn)	nt	nt	nt	23
